# A selection: hits, their analogues and other compounds. The true share with any hit is near 9.3%.
# Rab9 promoter act = qHTS Assay for Rab9 Promoter Activators; hit rate 2.8% among 320,000; Potency, µM (top dose mostly 9.22 µM), without a hit: top-dose activation, negative = inhibition, actives largely listed as activators; Huh7 Rab9 promoter-luciferase reporter, luminescence, 24 h; further: % of control where 0% means no effect; nearly all actives have a fitted effect of over 60% in size
#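 Huh7 reporter line, Rab9 promoter upstream of luciferase. Compound exposure 24 h at 37 °C in reduced-serum medium with 10% FBS. Read-out: luminescence.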
# ELG1 genotoxic = qHTS screen for small molecules that induce genotoxicity in human embryonic kidney (HEK293T) cells expressing luciferase-tagged ELG1; HEK293T ELG1-luciferase reporter, luminescence, 16 h; Potency, µM (top dose mostly 46 µM), inactives show at the highest dose activity change, positive = activation, usual class: activators; hit rate 1.3% among 330,000; AID 504466, 2011; further: % of control where 0% means no effect; nearly all actives have a fitted effect of over 60% in size
#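 DMSO vehicle served as control against compound-treated ELG1-luciferase HEK293T cells; exposure lasted 16 hr at 37 °C and 5% CO2, followed by ONE-Glo luminescence detection after 30 min.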
# NPC1 prom act = qHTS Assay for NPC1 Promoter Activators | Huh7 NPC1 promoter luciferase reporter, 24 h | Potency, µM (doses to about 9.22 µM), for inactives: top-dose activation, actives largely listed as activators | hit rate 2.4% among 320,000; further: % of control where 0% means no effect; nearly all actives have a fitted effect of over 60% in size
#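 NPC1 promoter–luciferase Huh7 cells; 24 h compound; luminescence.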
# SMN2 splice enh = qHTS Assay for Enhancers of SMN2 Splice Variant Expression; hit rate 2.8% among 210,000; Potency, µM (top dose mostly 46.1 µM), for inactives: at the top dose activity change, positive = activation, most hits filed as activators; AID 1458, 2008; HEK293 SMN2-luciferase splicing reporter, luminescence, 30-36 h; further: % of control where 0% means no effect; nearly all actives have a fitted effect of over 55% in size
#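 HEK293 cells carry an SMN2 minigene-luciferase reporter in which exon 7 inclusion puts luciferase in frame. Cells were seeded at 2000 cells/well, attached for 10-12 hours, then exposed to compounds for 30-36 hours at 37C before ONE-Glo luminescence.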
# ELG1 DNA repair = qHTS screen for small molecules that inhibit ELG1-dependent DNA repair in human embryonic kidney (HEK293T) cells expressing luciferase-tagged ELG1 | HEK293T ELG1-luciferase reporter, luminescence, 16 h; DNA damage induced by 5-fluorouridine | Potency, µM (titrated, usually from 46.1 µM), for the others: top-dose activity change, negative = inhibition, most hits filed as inhibitors | hit rate 2.3% among 330,000 | AID 504467, 2011; further: on the % scale 0 is the no-effect control and ±100 the full control effect; nearly all actives have a fitted effect of over 55% in size
#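 5-Fluorouridine DNA damage + compound/DMSO, 2,000 cells/well, 16 h, 37 °C/5% CO2. ONE-Glo, 30 min RT, luminescence. Readout = decrease in reporter signal.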
# FLuc counter = qHTS profiling assay for firefly luciferase inhibitor/activator using purifed enzyme and Km concentrations of substrates (counterscreen for miR-21 project); Luciferin 4-monooxygenase (Photinus pyralis), P08659; purified FLuc, Km substrates, luminescence inhibition; Potency, µM (highest dose often 57.5 µM), inactives show at the top dose activity change, negative = inhibition, usual class: inhibitors; hit rate 6.9% among 360,000; AID 588342, 2011;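 further: plate controls were vehicle for no effect and reference inhibitor for full effect; nearly all actives have a fitted effect of over 55% in size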
# Target sequence (P08659 whole entry, looked up): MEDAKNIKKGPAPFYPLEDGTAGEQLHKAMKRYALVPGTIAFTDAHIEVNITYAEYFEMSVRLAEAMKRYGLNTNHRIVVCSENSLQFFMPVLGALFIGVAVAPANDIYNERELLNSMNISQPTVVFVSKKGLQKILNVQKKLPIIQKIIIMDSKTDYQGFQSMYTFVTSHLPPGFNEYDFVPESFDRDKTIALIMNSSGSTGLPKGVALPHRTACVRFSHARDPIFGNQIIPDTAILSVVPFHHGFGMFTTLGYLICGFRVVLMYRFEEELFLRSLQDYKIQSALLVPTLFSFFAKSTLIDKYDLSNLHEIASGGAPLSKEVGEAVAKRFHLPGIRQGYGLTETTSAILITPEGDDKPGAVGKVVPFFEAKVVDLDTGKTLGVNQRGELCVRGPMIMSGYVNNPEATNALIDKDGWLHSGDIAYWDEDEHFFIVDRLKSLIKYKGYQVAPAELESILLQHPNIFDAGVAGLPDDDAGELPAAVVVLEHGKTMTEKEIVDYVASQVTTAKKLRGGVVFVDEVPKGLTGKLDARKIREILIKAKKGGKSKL
#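 Purified P. pyralis luciferase (10nM final) with 10uM D-luciferin and 10uM ATP (Km levels) in 50mM Tris acetate pH 7.5, 10mM Mg acetate, 0.01% Tween-20, 0.05% BSA; qHTS 6-point titration, ~60 µM downward; luminescence read.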
# Starred values were filed as active, the others as inactive; ? = inconclusive; nt = no result given. The call rests on the fitted dose curve; in most records, active means well fitted curve in the direction sought with a large enough effect; inconclusive means small, poorly fitted or top-dose-only effect, or another doubt; inactive means no such curve, though single readings can be large; an effect the other way counts as inactive or inconclusive. Potency means the concentration at half of the fitted maximal effect.
SMILES,Rab9 promoter act,ELG1 genotoxic,NPC1 prom act,SMN2 splice enh,ELG1 DNA repair,FLuc counter
NC(=O)COc1ccc2oc(-c3ccccc3)cc(=O)c2c1,?,?,?,-18.1%,?,12µM*
Cc1ccc(-n2ncc3c2ncn2c(C)nnc32)cc1C,2µM*,?,2.51µM*,?,?,5.36µM*
CC(=O)Nc1ccc(S(=O)(=O)Nc2nc3ccccc3nc2Nc2ccc3ccccc3c2)cc1,1.3%,-0.6%,-1.1%,?,5.2%,9.53µM*
Cc1ccc2oc(-c3cccc(NC(=O)c4ccc(Br)o4)c3)nc2c1,10.7%,?,8.9%,16.5%,?,21.3µM*
O=C(N/C(=C/c1ccccc1)C(=O)N1CCCCC1)c1ccco1,-1.8%,-6.2%,-1.5%,nt,-20.2%,-1.1%
CC(C)(C)c1ccc(OCCn2ccccc2=O)cc1,1.12µM*,4.61µM*,1.41µM*,11.2µM*,?,5.36µM*
Cc1ccc(OCCOC(=O)CCc2nc3ccccc3c(=O)[nH]2)cc1,-5.8%,-0.1%,0.8%,-7.4%,4.6%,-1.2%
COc1ccc(C(=O)NCC(=O)OCC(=O)NC23CC4CC(CC(C4)C2)C3)cc1,nt,4.4%,nt,nt,?,nt
Cc1ccc2oc(=O)c(/C=C(\O)c3ccccc3)nc2c1,-2.1%,-5.3%,0.0%,14.5%,-13.1%,?
O=C(Nc1ccccc1)c1cnc2n(c1=O)CCS2,?,15.3%,25.1%,?,?,?
C=C(C)C(=O)Nc1nnc(-c2cccs2)s1,-2.1%,8.7%,0.1%,-3.0%,13.5%,16.9µM*
CCNC(=S)N1CCN(c2ccc([N+](=O)[O-])cc2)CC1,-0.8%,-3.7%,1.1%,-27.5%,-0.6%,5.5%
COc1ccc2c(c1OC)C(=O)OC2Nc1nc(-c2ccc(-c3ccccc3)cc2)cs1 (configuration not stated),0.708µM*,3.26µM*,0.708µM*,2.24µM*,?,1.35µM*
CC1(C)CC(=O)C(N=Nc2c(Cl)cc(Cl)cc2Cl)=C(O)C1,-1.1%,13.6%,9.0%,-10.6%,?,?
C[C@@H](C(=O)Nc1ccc2ccccc2c1)[C@H]1C[C@]1(C)[C@H](NC(=O)c1cccnc1)c1ccccc1,0.5%,-9.3%,-4.7%,-12.6%,18.4µM*,2.2%
Cc1noc(C)c1COC(=O)c1cccc(N(C)C)c1,1.1%,-0.9%,-0.1%,-17.1%,-19.0%,-8.9%
COc1ccc(C(=O)c2c(O)cc(-c3ccc(OC)cc3)oc2=O)cc1,-2.8%,4.9%,-2.8%,10.8%,?,16.9µM*
CCOC(=O)Cc1c(C)nc2c(-c3ccc(Cl)cc3)c(C)[nH]n2c1=O,-10.5%,-10.3%,4.7%,-4.8%,-4.4%,0.1%
CCc1ccc(N2CCn3c2nc2c3c(=O)n(Cc3c(F)cccc3Cl)c(=O)n2C)cc1,nt,nt,nt,nt,nt,-1.3%
NC(=O)c1ccc([N+](=O)[O-])cc1,nt,nt,nt,6.6%,nt,nt
O=C(Nc1ccccc1)c1ccc(S(=O)(=O)N2CCOCC2)cc1,0.9%,5.8%,1.8%,-12.9%,5.1%,-7.4%
CC1CCCCN1C(=O)CSc1nnc(-c2ccccc2O)o1 (configuration not stated),3.55µM*,5.17µM*,2.82µM*,nt,?,21.3µM*
Cc1cccc(N(C)C(CNS(=O)(=O)c2ccccc2)c2ccccc2)c1 (configuration not stated),nt,nt,nt,1.7%,nt,-1.2%
O=C(O)CCC(=O)NNc1nc2ccccc2nc1-c1ccccc1,5.9%,0.0%,-5.1%,nt,9.1%,-3.7%
O=C(OCCN1CCOCC1)c1ccc2c(c1)OCCO2,nt,nt,nt,?,nt,23.9µM*
SMILES,Rab9 promoter act,ELG1 genotoxic,NPC1 prom act,SMN2 splice enh,ELG1 DNA repair,FLuc counter
O=C(Nc1ccncc1)c1cccs1,2.9%,-0.7%,-1.0%,13.7%,?,3.4%
O=C(CSc1ncc2c(n1)-c1ccccc1N(Cc1ccc(F)cc1)S2(=O)=O)NCCc1ccccc1,nt,nt,nt,nt,nt,3.4%
Cc1c(NC(=O)c2ccccc2NC(=O)COc2ccccc2)cccc1C(=O)O,2.4%,-8.5%,-0.9%,nt,9.1%,-14.6%
O=C(NCCCCNC(=O)c1cccnc1)c1cccnc1,-11.9%,0.1%,0.5%,-4.4%,18.5%,5.5%
COc1cc(N/N=C(\C)c2ccc(N)cc2)nc(-c2ccccc2)n1,27.9%,-5.5%,7.2%,8.8%,?,15.1µM*
O=C(NNC(=O)c1ccc(NC(=O)c2ccccc2)cc1)c1ccccc1,-1.0%,18.3%,-5.7%,4.5%,?,-2.8%
C/C(=N\Nc1nc2ccccc2[nH]1)c1ccc(Cl)s1,16.7%,2.3%,?,-2.8%,?,10.7µM*
COc1ccc(NC(=O)c2ccc(C)cc2)cc1,0.447µM*,2.06µM*,0.398µM*,nt,?,2.69µM*
COc1ccc(/C=N/NC(=O)Cc2cccs2)cc1,?,?,?,nt,?,16.9µM*
CCc1ccc(NC2=CC(=O)C(=O)c3ccccc32)cc1,-4.4%,-5.8%,1.3%,nt,1.5%,10.7µM*
COc1ccc(-c2noc(=O)n2Cc2ccccc2F)cc1,4.4%,0.5%,0.0%,nt,-0.6%,4.1%
Cc1ccc(OCCOCCOc2cccc3cccnc23)c(Br)c1,-2.8%,-2.8%,0.2%,-13.6%,1.7%,?
CC(=O)Nc1ccc(S(=O)(=O)N2CCC(c3nc4ccc(C)cc4[nH]3)CC2)cc1,-1.3%,-0.1%,-0.5%,-15.3%,?,3.3%
O=C(Oc1ccc(-c2cnc3ccccc3n2)cc1)c1ccc(Br)o1,27.3%,9.2µM*,?,?,?,?
CCOc1ccc2ccccc2c1/C=N/NC(=O)c1ccc(C)nc1,2.8%,6.1%,0.1%,nt,1.6%,4.78µM*
O=C(/C=C\Nc1ccc2c(c1)OCO2)c1ccc(Cl)s1,0.316µM*,0.82µM*,0.398µM*,3.55µM*,?,0.239µM*
CN(C)c1cccc(C(=O)Nc2nc3ccccc3[nH]2)c1,0.316µM*,?,0.447µM*,nt,?,0.601µM*
O=C(CSc1nnc(-c2ccc(C(F)(F)F)cn2)o1)Nc1cccc(Cl)c1,?,?,3.16µM*,nt,?,nt
CCn1c(C)nc2cc(C(=O)NN=C(C)c3ccc(C#N)cc3)ccc21,nt,-1.7%,nt,nt,-14.1%,nt
COCC1CCN(Cc2nc(-c3ccc4c(c3)OCO4)no2)C1 (configuration not stated),2.82µM*,?,?,nt,?,?
O=C(Cc1cccs1)N/N=C\c1ccc([N+](=O)[O-])s1,-5.4%,-3.8%,-2.5%,-58.3%,14.6µM*,-13.3%
COc1ccc(N2CCN(C(CNC(=O)CC(C)C)c3ccc4c(c3)OCO4)CC2)cc1 (configuration not stated),nt,nt,nt,nt,nt,5.3%
